Screening results as filed in PubChem BioAssay.
NPSR antagonist: qHTS Assay for Antagonists of the Neuropeptide S Receptor: cAMP Signal Transduction | Q6W5P4 | CHO-NPSR cells, cAMP TR-FRET, antagonist mode | Potency, µM (series often up to 38.3 µM), without a hit: at the top dose activity change, negative = inhibition, most hits filed as inhibitors | actives 1% (n = 220,000); further: on the % scale 0 is the no-effect control and ±100 the full control effect; nearly all actives have a fitted effect of over 50% in size
Target sequence (Q6W5P4 whole entry, looked up): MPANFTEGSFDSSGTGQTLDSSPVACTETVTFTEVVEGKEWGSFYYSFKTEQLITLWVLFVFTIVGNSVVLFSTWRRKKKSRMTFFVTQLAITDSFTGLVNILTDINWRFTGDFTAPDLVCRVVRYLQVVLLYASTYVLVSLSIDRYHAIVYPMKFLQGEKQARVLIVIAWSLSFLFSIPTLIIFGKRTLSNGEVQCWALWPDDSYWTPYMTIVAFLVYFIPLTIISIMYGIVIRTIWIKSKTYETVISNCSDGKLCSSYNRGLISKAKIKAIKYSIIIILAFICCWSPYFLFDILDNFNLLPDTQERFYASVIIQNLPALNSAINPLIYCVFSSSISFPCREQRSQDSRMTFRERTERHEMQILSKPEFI
Epigenetic derep: Quantitative High-Throughput Screen for Regulators of Epigenetic Control. murine LDR cells, GFP reporter derepression, 30 h. Potency, µM (top dose mostly 53.9 µM), without a hit: at the highest dose GFP activation, hits mostly activators. actives 0.2% (n = 280,000); further: % of control where 0% means no effect; nearly all actives have a fitted effect of over 60% in size
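Murine LDR cells bearing a silenced CMV-driven GFP reporter were exposed to compound for 30 h at 37 C. After PBS washes, GFP-positive cells (20-120 um objects) counted by laser-scanning microplate cytometry.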
LMNA splice mod: qHTS Assay for Modulators of Lamin A Splicing | HeLa LMNA splicing GFP/RFP minigene ratio, 48 h | actives 0.01% (n = 200,000) | Potency, µM (doses to about 46.1 µM), for inactives: at the top dose ratio change, negative = inhibition, actives largely listed as inhibitors; active means well fitted inhibition curve with a large enough effect in the signal ratio, with a control signal flat, not every such curve was filed as active; inconclusive means small, poorly fitted or top-dose-only effect, or effect the other way, or a change in a side signal; the % refers to the signal ratio; further: on the % scale 0 is the no-effect control and ±100 the full control effect
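S3 HeLa stable clones carrying a lamin A-EGFP splicing minigene plus DsRed2 were seeded at 600 cells/well in Opti-MEM with 2% FBS, pin-dosed and incubated 48 h at 37°C. Acumen cytometry (488 nm) gave the GFP/RFP total-intensity ratio.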
HTT ATP protect: qHTS Multiplex Assay to Identify Dual Action Probes in a Cell Model of Huntington: Cytoprotection (ATP); PC12 HTT-Q103 induced, cytoprotection, ATP luminescence, 40 h; Potency, µM (highest dose often 56.4 µM), for inactives: cytoprotection (ATP increase), actives largely listed as activators; actives 0.14% (n = 230,000); further: % of control where 0% means no effect; nearly all actives have a fitted effect of over 45% in size
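Compounds were screened for protection of PC12 cells against cell death after tebufenozide induction (100 nM final) of mutant Huntingtin exon 1 (Q103) fused to GFP.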
HTT aggregate: qHTS Multiplex Assay to Identify Dual Action Probes in a Cell Model of Huntington: Aggregate Formation (GFP). PC12 HttQ103-GFP aggregates, Acumen cytometry, 40 h. Potency, µM (highest dose often 46.1 µM), inactives show top-dose activity change, negative = inhibition, actives largely listed as inhibitors. actives 1.1% (n = 220,000). AID 1688, 2009; further: on the % scale 0 is the no-effect control and ±100 the full control effect; nearly all actives have a fitted effect of over 60% in size
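Aggregate formation scored by laser-scanning cytometer (488 excitation, 500–530 emission) in lysed PC12 cells expressing Q103-GFP after 100 nM tebufenozide induction; library tested in dose series, with ATPLite reagent added in the multiplex.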
* = called active by the depositor; ! = not confirmed by another sample; [ ] = another dose, or the depositor's remark. This is a sample that favours compounds with a hit; in the whole collection about 1.5% have one here. Unless noted, the call rests on the fitted dose curve; in most records, active means well fitted curve in the direction sought with a large enough effect; inconclusive means small, poorly fitted or top-dose-only effect, or another doubt; inactive means no such curve, though single readings can be large; an effect the other way counts as inactive or inconclusive. Potency means the concentration at half of the fitted maximal effect.

Results for CC(=O)N1c2ccc(S(=O)(=O)N3CCN(c4cc(Cl)ccc4C)CC3)cc2CC1C (configuration not stated) ?
Epigenetic derep: -1%; LMNA splice mod: 4%[46 µM]

Results for O=C1CCCC/C1=C\Nc1ccc(C(=O)O)c(O)c1 ?
NPSR antagonist: -7%; Epigenetic derep: 0%; HTT ATP protect: 6%[10 µM]; HTT aggregate: -9%[9.22 µM]

What do the screens show for `C/C(=C\c1ccco1)C1C(C#N)=C(N)Oc2n[nH]c(-c3ccc(C)cc3)c21` (configuration not stated)?
NPSR antagonist: -25%[46.1 µM]; Epigenetic derep: 0%; LMNA splice mod: 4%; HTT ATP protect: 3.5µM*; HTT aggregate: 27%

What do the screens show for `CC(C)(C)c1cc2nc3c(c(=O)n2[nH]1)CN(Cc1ccccc1)C3=O`?
NPSR antagonist: 15%; Epigenetic derep: 1%; HTT ATP protect: -2%[10 µM]; HTT aggregate: -28%[9.22 µM]

Results for COc1ccc(NC(=O)/C(Cl)=C(/Cl)S(=O)Cc2ccccc2Cl)cn1 (configuration not stated) ?
NPSR antagonist: 5µM*; Epigenetic derep: -1%; LMNA splice mod: inconclusive; HTT ATP protect: -170%; HTT aggregate: inconclusive

Results for O=C1CCCC(=NCc2ccco2)C1 ?
NPSR antagonist: -12%[46.1 µM]; Epigenetic derep: 3%; LMNA splice mod: 3%; HTT ATP protect: 9%[10 µM]; HTT aggregate: -8%

What do the screens show for `COc1ccc(Cl)cc1NC(=O)N1CCN(Cc2cc(=O)n3nc(-c4ccccc4)sc3n2)CC1`?
Epigenetic derep: 0%; LMNA splice mod: 4%[46 µM]

What do the screens show for `CC(C)(C)NC(=O)Nc1ccc(F)c(Cl)c1`?
NPSR antagonist: -16%; Epigenetic derep: 0%; HTT ATP protect: -26%; HTT aggregate: 13µM*

What do the screens show for `COc1ccccc1OCCn1c(-c2ccc(Br)cc2)nc2ccccc2c1=O`?
Epigenetic derep: 2%

How did CCCCCCCCCCCCCCCCn1cc[n+](C)c1 do in these assays?
NPSR antagonist: inconclusive; Epigenetic derep: 0%; HTT ATP protect: -41%[10 µM]; HTT aggregate: 13µM*!

What do the screens show for `O=C1C(Cl)=C(N2CCN(c3ccccc3[N+](=O)[O-])CC2)C(=O)c2ccccc21`?
NPSR antagonist: 10µM*; Epigenetic derep: inconclusive; LMNA splice mod: inconclusive; HTT ATP protect: -11%[10 µM]; HTT aggregate: inconclusive

How did Cc1cc(C)n(C(N)=NC(=O)c2ccc([N+](=O)[O-])cc2)n1 do in these assays?
NPSR antagonist: -10%; Epigenetic derep: -3%; HTT ATP protect: 6%[10 µM]; HTT aggregate: 10%[9.22 µM]

What do the screens show for `O=C(N/N=C\c1ccccc1O)c1ccccc1O`?
Epigenetic derep: 11%; HTT ATP protect: -71%[1.9 µM]

Results for O=C(Nc1ccc([N+](=O)[O-])cc1)Nc1nc(-c2ccc(Cl)s2)cs1 ?
NPSR antagonist: 6.3µM*; Epigenetic derep: -1%; LMNA splice mod: inconclusive; HTT ATP protect: -72%[10 µM]; HTT aggregate: inconclusive

How did c1ccc(CC2CCN(C3=Nc4cccc5cccc3c45)CC2)cc1 do in these assays?
NPSR antagonist: 10µM*; Epigenetic derep: 0%; LMNA splice mod: inconclusive; HTT ATP protect: -77%; HTT aggregate: inconclusive

How did COc1ccc(N2CCN(c3nc4ccc(C)cc4n4nnnc34)CC2)cc1 do in these assays?
Epigenetic derep: -1%

Results for COc1ccc(CN(C(=O)CSc2nnc(-c3ccccc3C)o2)c2ccc(F)cc2)cc1 ?
NPSR antagonist: -26%[46.1 µM]; Epigenetic derep: 1%; LMNA splice mod: inconclusive; HTT ATP protect: 15%[10 µM]; HTT aggregate: inconclusive

How did COC(=O)c1sccc1OCc1cccc(OC)c1 do in these assays?
NPSR antagonist: 49%; Epigenetic derep: 0%; HTT ATP protect: 2%; HTT aggregate: 15%

What do the screens show for `CC(=O)N(Cc1ccc(F)cc1)C1=C(NCCc2ccccc2)C(=O)c2ccccc2C1=O`?
NPSR antagonist: inconclusive; Epigenetic derep: 2%; LMNA splice mod: inconclusive; HTT ATP protect: -157%; HTT aggregate: 7.1µM*

What do the screens show for `O=C1N/C(=C/c2ccc(N3CCCC3)cc2)C(=O)N1c1ccccc1`?
NPSR antagonist: -3%; Epigenetic derep: 16µM*; LMNA splice mod: 3%; HTT aggregate: inconclusive

What do the screens show for `CC(C)OC(=O)c1c(N)n(CCCN2CCOCC2)c2nc3ccccc3nc12`?
NPSR antagonist: -6%[46.1 µM]; Epigenetic derep: -1%; LMNA splice mod: 6%; HTT ATP protect: 14%[10 µM]; HTT aggregate: 10%

What do the screens show for `CN(C)C(=O)c1ccc(NC(=O)c2cncc(Br)c2)cc1`?
NPSR antagonist: 2%[46.1 µM]; Epigenetic derep: -1%; LMNA splice mod: 1%; HTT ATP protect: 20%[10 µM]; HTT aggregate: 16µM*

How did Cn1nc(C(F)(F)F)c(C#N)c1N1CCN(c2ccccc2F)CC1 do in these assays?
NPSR antagonist: -20%[46.1 µM]; Epigenetic derep: 0%; LMNA splice mod: inconclusive; HTT ATP protect: 4%; HTT aggregate: -17%

What do the screens show for `CCc1nc2sc3ccccc3c(=O)c2c(=O)n1Cc1ccco1`?
NPSR antagonist: -22%[46.1 µM]; Epigenetic derep: 2%; LMNA splice mod: -2%; HTT ATP protect: -9%[10 µM]; HTT aggregate: 6%

Results for CC1=CC(=C(c2ccc(N)cc2)c2ccc(N)cc2)C=CC1=N ?
HTT ATP protect: -62%; HTT aggregate: 7.9µM*

What do the screens show for `Cc1sc2c(c1C)c(=O)n(-c1ccccc1)c(=O)n2CC(=O)c1ccc(Cl)cc1`?
Epigenetic derep: -2%

What do the screens show for `Cc1cc(C)nc(NS(=O)(=O)c2ccc(NC(=O)CSc3nc(-c4ccccc4)c(C#N)c(=O)[nH]3)cc2)n1`?
NPSR antagonist: 4µM*; Epigenetic derep: -1%; LMNA splice mod: -5%[9.22 µM]; HTT ATP protect: 4%; HTT aggregate: -10%

What do the screens show for `Cc1ccc(/C=C2\Oc3c(ccc(O)c3CN3CCN(C)CC3)C2=O)cc1`?
NPSR antagonist: 7.9µM*; Epigenetic derep: 0%; HTT ATP protect: -6%; HTT aggregate: -3%

What do the screens show for `O=C(O)[C@@H]1Cc2c([nH]c3ccccc23)[C@@H](CCCCO)N1`?
HTT ATP protect: 4%[10 µM]

What do the screens show for `CC(C)(C)OC(=O)NCCc1nnc(SCc2ccccc2Cl)o1`?
NPSR antagonist: -15%[46.1 µM]; Epigenetic derep: 4%; LMNA splice mod: inconclusive; HTT ATP protect: -2%; HTT aggregate: -27%

How did C[N+](C)(C)CCC(=O)c1cccc2ccccc12 do in these assays?
NPSR antagonist: 32µM*; Epigenetic derep: 0%; LMNA splice mod: inconclusive; HTT ATP protect: -28%

How did CCOC(=O)c1sc(NC(=O)CSc2nc3c(cc2C#N)CCCCC3)c(C#N)c1C do in these assays?
NPSR antagonist: inconclusive; Epigenetic derep: -1%; LMNA splice mod: 8%; HTT ATP protect: -25%; HTT aggregate: 5.6µM*

What do the screens show for `O=C(O)c1ccccc1-c1c2ccc(=O)cc-2oc2cc(O)ccc12`?
Epigenetic derep: 2%; LMNA splice mod: inconclusive; HTT ATP protect: -125%; HTT aggregate: 0.032µM*

How did O=C(NC1CCCC1)c1cc2nc(-c3ccccc3)cc(-c3ccccc3)n2n1 do in these assays?
NPSR antagonist: -9%; Epigenetic derep: 3%; HTT ATP protect: -85%[10 µM]; HTT aggregate: 3.5µM*

How did CC(=O)Nc1nonc1-c1nnc(SCC(=O)Nc2cc(C)cc(C)c2)n1-c1ccccc1 do in these assays?
Epigenetic derep: -2%; LMNA splice mod: -1%[46 µM]
